Reference: PubChem BioAssay (NCI)
Values joined by “and” are separate entries in the source; they are usually repeats but may differ in a detail not shown here. Identical values can stand only once. The panel holds about 83,000 compounds, 20% with a hit somewhere; the sample as a whole holds those more often.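 Each cell line was grown in a 96-well plate and treated with one concentration of compound for 48 hours. Values below 10 were considered active.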 Values without a mark were called inactive. Active and inactive are the calls of the source.

Assays:
Assay in all cases: NCI-60 one-dose screen, 48 h (100 = growth as untreated, 0 = no growth, -100 = all killed)
Details in all cases: 10 µM unless noted
[1] = tested on: NCI-H23 lung
[2] = tested on: NCI-H226 lung
[3] = tested on: NCI-H322M lung
[4] = tested on: HOP-62 NSCLC
[5] = tested on: NCI-H460 lung
[6] = tested on: HOP-92 NSCLC
[7] = tested on: 786-0 renal
[8] = tested on: COLO 205 colon
[9] = tested on: DU-145 prostate
[10] = tested on: K-562 leukemia
[11] = tested on: MALME-3M melanoma
[12] = tested on: MDA-MB-231 breast
[13] = tested on: RXF 393 renal
[14] = tested on: SF-268 CNS
[15] = tested on: SF-295 CNS
[16] = tested on: SF-539 CNS
[17] = tested on: M14 melanoma
[18] = tested on: A549/ATCC NSCLC
[19] = tested on: UACC-257 melanoma
[20] = tested on: NCI-H522 lung

Row | SMILES | growth [1] | growth [2] | growth [3] | growth [4] | growth [5] | growth [6] | growth [7] | growth [8] | growth [9] | growth [10] | growth [11] | growth [12] | growth [13] | growth [14] | growth [15] | growth [16] | growth [17] | growth [18] | growth [19] | growth [20]
1 | c1ccc2c(c1)O[As](O[As]1Oc3ccccc3O1)O2 | 43.8% | 65.2% | 58.5% | 50.6% | 54.8% | -12.2% (active) | 25.3% | 50.3% | 60.6% | 5.83% (active) | -7.18% (active) | 62% | 42.4% | 19.2% | 99.3% | -32.9% (active) | 52.2% |  |  | 
2 | C[N+]12CCC34C5=CC(=O)C(=O)C=C5[N+]5(C)C(=O)CC6OCC=C(C1)C(CC32)C6C45 (stereo unspecified) | 117% | 98.6% | 98.5% | 102% | 105% |  | 112% | 101% | 102% | 97.6% | 99.4% | 97.6% | 93.1% | 111% | 93% | 97.5% | 118% | 106% | 113% | 
3 | C[C@]12CC[C@H]3[C@@H](CC=C4c5nc(N)sc5CC[C@@]43C)[C@@H]1CC[C@@H]2O | 98.4% | 97.1% | 108% | 100% | 96% | 105% | 100% | 113% | 103% | 95.2% | 107% | 111% | 99.4% | 97.1% | 100% | 98.5% | 98.7% | 94.5% | 92.6% | 
4 | CC1(C)CN=C(NN=C(/C=C/c2ccc(C(F)(F)F)cc2)/C=C/c2ccc(C(F)(F)F)cc2)NC1 | -43% (active) | -15.1% (active) | 31.4% | -85.5% (active) | -54% (active) |  | -90.2% (active) | -91.6% (active) | -13.7% (active) | -37.5% (active) | -58.8% (active) | -83.1% (active) |  | -34.5% (active) | -70.8% (active) | -78.4% (active) | -71.7% (active) |  | -45.9% (active) | -76.6% (active)
5 | COC(=O)[C@@H](C)C[C@H](Cc1ccccc1)NC(=O)c1cccc([C@@H](C[C@H](C(C)C)N(C)C(=O)[C@@H](NC(=O)[C@H]2CCCCN2C)C2CC2)OC(C)=O)n1 | 21% | 22.8% | 39.4% | 3.33% (active) | 7.3% (active) | 5.28% (active) | 20.8% | -69% (active) | 3.09% (active) | 6.15% (active) | 67.1% | -20.4% (active) | 23.4% | 18.6% | 3.47% (active) | -15% (active) |  | 7.97% (active) | 36.4% | 
6 | C/C=C(/C)C(=O)O[C@H]1CC[C@@]2(C)[C@@H]3CC[C@H]4[C@]5(O)C[C@H](O)[C@@]6(O)[C@@H](CN7C[C@@H](C)CC[C@H]7[C@@]6(C)O)[C@]5(O)C[C@@]42O[C@@]13O | 106% | 102% | 97.9% | -56.5% (active) | 110% |  | 89.9% | 118% | 138% | 136% | 92.7% | 130% | 108% | 116% | 100% | 111% | 102% | 94% | 102% | 
7 | ClCc1ccc(Cl)c(Cl)c1 | 102% | 93.7% | 98.3% | 111% | 103% |  | 95.4% | 116% | 106% | 107% | 83% | 108% |  | 101% | 94.4% | 99.6% | 95.3% | 107% | 98.3% | 94.2%
8 | O=C1c2ccccc2C(=O)N1N1CC1c1ccccc1 (stereo unspecified) | 96.3% | 102% | 92.5% | 111% | 111% |  | 98.9% | 101% | 109% | 97.7% | 91.9% | 118% | 107% | 104% | 104% | 102% |  | 98.8% | 101% | 
9 | NC(=O)c1c(Br)c(Br)c(Br)c(Br)c1C(=O)O (tested in a mixture with another compound) | 99.9% and 100% | 99.8% and 98.4% | 105% and 114% | 124% and 103% | 111% | 85.8% and 86% | 109% and 104% | 113% and 104% | 112% and 108% | 80.6% and 79.6% | 102% and 91.1% | 87.5% and 94.2% | 106% and 112% | 97.7% and 100% |  | 97.2% and 98.4% |  | 102% and 98% | 98.7% and 105% | 
10 | CCOC(=O)P(=O)(OCC)OCC | 112% | 106% |  | 109% | 116% | 94.9% | 113% | 112% | 115% | 121% | 122% | 110% | 115% | 104% | 126% | 106% | 116% | 101% | 102% | 85.7%
11 | O=[N+]([O-])c1ccc(OCc2ccc(S(=O)(=O)F)c(Cl)c2)c(Cl)c1 | 99.2% | 93.4% |  | 106% | 115% | 77.5% | 79.9% | 101% | 118% | 99% | 98.6% | 85.9% | 114% | 95.8% | 106% | 93.6% | 96.9% | 110% | 118% | 89.1%
12 | CN(C)[C@@H]1C(=O)C(C(N)=O)=C(O)[C@@]2(O)C(=O)C3=C(O)c4c(O)ccc(Cl)c4[C@@](C)(O)[C@H]3C[C@@H]12 | 99.6% and 88.6% | 93.3% and 95.3% |  | 90.3% | 88.9% and 101% | 75.7% and 11.8% | 91.3% and 71.2% | 92.8% and 97.8% | 103% | 109% and 93.8% | 79.3% and 80.7% | 103% and 98% | 96.1% and 94.3% | 94.8% and 98.9% | 90.1% and 103% | 93.3% and 92.1% | 79.8% and 92.6% | 97% | 108% and 106% | 79.4% and 32.7%
13 | CCOP(=O)(OCC)C(=O)N(CC)CC | 105% | 94.3% |  | 99.9% | 103% |  | 98% | 118% | 107% | 121% | 108% | 99.8% | 101% | 101% | 98.8% | 113% | 101% | 98.4% | 88.4% | 91.7%
14 | C[N+]1(CC#CC[N+]2(C)CCCC2)CCCC1 | 111% | 91.1% |  | 105% | 106% | 90.6% | 99.2% | 103% | 106% | 106% | 99% | 102% | 103% | 95.9% | 98.6% | 105% | 103% | 107% | 105% | 99.5%
15 | CCN(CC)CCn1c(=O)n(C)c2ccccc21 | 97.4% | 102% |  | 107% | 106% | 93.7% | 111% | 109% | 109% | 103% | 103% | 119% | 106% | 101% | 111% | 98.1% | 108% | 105% | 97.5% | 108%
16 | CC[C@H](C)[C@H](NC(=O)[C@H]1CCCCN1C)C(=O)N(C)[C@H](CCc1nc(C(=O)N[C@@H](Cc2ccccc2)C[C@H](C)C(=O)O)cs1)C(C)C | 29.9% | 31% |  | 12.6% | 8.77% (active) | 30.3% | 31.8% | -37.9% (active) | 9.58% (active) | 6.62% (active) | 78.4% | 11.2% | 31.8% | 20.9% | -1.24% (active) | -12.9% (active) | 4.31% (active) | 22.4% | 53.4% | -6.97% (active)
